Assay outcomes from PubChem BioAssay.
Sampled rows, rich in hits. Any-hit rate of the full collection: about 4.6%.
Mdm2 MdmX PPI: disrupts the human Mdm2-MdmX interaction. actives 3% (n = 330,000). inhibition, % at 8 µM. O15151+Q00987. SaOS-2 split-luciferase Mdm2/MdmX complementation, luminescence;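 active means inhibition of at least 50% at 8 µM in the primary screen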
KKLEB cytotox: counter-screen for CF NF-kB inhibitors: cytotoxicity. activity change (cytotoxicity), % at 5 µM. AID 602141. KKLEB CF airway cells viability, ATPlite luminescence, overnight; active compounds read low; cells stimulated with P. aeruginosa culture filtrate. actives 0.36% (n = 360,000);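 active means corrected activity change at or below -50% at 5 µM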
Peg3 prom inh-1: Peg3 promoter activity inhibition | actives 1.7% (n = 360,000) | inhibition, % at 20 µM | AID 588405 | HeLa PEG-Prom luciferase reporter, luminescence, overnight;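 active means inhibition of at least 50% at 20 µM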
ABHD5-PLIN5 inh: inhibitors of human ABHD5-perilipin-5 interaction; Split G. princeps luciferase complementation, luminescence, 4 h; inhibition, % at 4 µM; actives 0.78% (n = 360,000); AID 602281;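 active means inhibition above the mean inhibition across every tested compound plus 3 SD, cut at about 22% in these data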;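 further: 0% = DMSO only wells and the 100% control is not disclosed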
Target sequence (Q00G26 whole entry, looked up): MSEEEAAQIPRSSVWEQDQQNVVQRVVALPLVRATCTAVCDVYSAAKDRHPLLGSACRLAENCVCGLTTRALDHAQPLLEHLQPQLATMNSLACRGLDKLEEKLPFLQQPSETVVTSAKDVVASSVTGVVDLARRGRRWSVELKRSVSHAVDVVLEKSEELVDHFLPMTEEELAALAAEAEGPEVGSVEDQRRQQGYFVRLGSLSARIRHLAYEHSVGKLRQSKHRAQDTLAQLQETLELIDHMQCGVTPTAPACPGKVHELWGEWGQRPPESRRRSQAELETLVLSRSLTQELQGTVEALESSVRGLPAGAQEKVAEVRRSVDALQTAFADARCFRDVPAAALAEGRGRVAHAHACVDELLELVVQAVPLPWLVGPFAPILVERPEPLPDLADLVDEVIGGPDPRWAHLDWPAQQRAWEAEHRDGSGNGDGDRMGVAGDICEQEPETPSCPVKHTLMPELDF
Target sequence (Q8WTS1 whole entry, looked up): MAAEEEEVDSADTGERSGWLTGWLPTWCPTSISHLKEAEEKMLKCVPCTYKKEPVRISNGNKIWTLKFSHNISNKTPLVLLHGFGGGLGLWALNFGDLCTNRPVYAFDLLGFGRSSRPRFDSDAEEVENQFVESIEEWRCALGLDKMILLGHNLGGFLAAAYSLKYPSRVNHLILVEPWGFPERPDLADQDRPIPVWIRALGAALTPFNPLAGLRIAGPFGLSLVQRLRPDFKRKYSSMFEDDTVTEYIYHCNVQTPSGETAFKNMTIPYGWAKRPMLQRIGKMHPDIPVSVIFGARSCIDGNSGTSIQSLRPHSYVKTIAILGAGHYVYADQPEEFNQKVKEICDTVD
HIF-2a inh: HIF-2a inhibition; inhibition, % at 18.8 µM; actives 0.72% (n = 360,000); 786-0 RCC cells HIF-2a reporter, luciferase luminescence, overnight; AID 624352;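 active means inhibition of the luminescence signal of 40% or more relative to plate controls, in a single-dose primary screen at 18.75 µM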
CF NFkB block: inhibitors of cystic fibrosis induced NF-kB. actives 0.86% (n = 360,000). inhibition, % at 5 µM. KKLEB NF-kB-GFP reporter, PAF-induced, GFP fluorescence overnight;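 active means at least 50% inhibition at 5 µM, scaled per plate between neutral and stimulator controls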;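 further: PAF is a Pseudomonas aeruginosa culture filtrate used as stimulus; plate controls were PAF-stimulated DMSO wells for no effect and unstimulated DMSO wells for full effect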
Mdm2-MdmX conf: confirmation of human Mdm2/MdmX interaction inhibitors | shares compounds with Mdm2 MdmX PPI | Mdm2-MdmX binding, luminescent assay | inhibition, % at 8 µM | actives 55% (n = 10,000)
FLuc counter: counter-screen for Mdm2/MdmX inhibitors: full-length luciferase; shares compounds with Mdm2 MdmX PPI; SaOS-2 full-length luciferase counterscreen, luminescence; inhibition, % at 8 µM; actives 77% (n = 6,200);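 active means mean inhibition at 8 µM reaching about 37%, which flags the compound as non-specific, limit read from the data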;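 further: p53-null SaOS-2 cells with luciferase driven by a doxycycline-inducible promoter; compound on cells about two nights before reading with doxycycline added after day one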
Peg3 prom inh-2: confirmation of Peg3 promoter inhibitors; shares compounds with Peg3 prom inh-1; inhibition, % at 20 µM; actives 84% (n = 1,300); AID 602417; HeLa PEG-Prom luciferase reporter, luminescence, overnight;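 active means at 20 µM dose, 40% or more inhibition averaged across four replicates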
CF NFkB inh conf: confirmation of cystic fibrosis induced NF-kB inhibitors. shares compounds with CF NFkB block. KKLEB CF airway cells, PAF-induced NF-kB-GFP fluorescence, overnight. inhibition, % at 5 µM. actives 64% (n = 1,300). AID 602472;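 further: stimulus PAF is a Pseudomonas aeruginosa filtrate and not platelet activating factor; plate controls were DMSO wells with stimulus for no effect and unstimulated DMSO wells for full effect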
Starred values were filed as active, the others as inactive; . = no result given. Unless noted, no stated cut-off is given here; in the data, active means inhibition above about 40%; inactive means the rest.

SMILES | Mdm2 MdmX PPI | KKLEB cytotox | Peg3 prom inh-1 | ABHD5-PLIN5 inh | HIF-2a inh | CF NFkB block | Mdm2-MdmX conf | FLuc counter | CF NFkB inh conf | others
CC(C)(C)OC(=O)NCc1ccc(CNC(=O)c2[nH]cnc2C(=O)N[C@@H](Cc2ccccc2)C(=O)OCc2ccccc2)cc1 | 3 | 10 | 5 | -2 | 18 | 0 | . | . | .
Cc1cc(C)c(C(O)c2ncc(-c3ccccc3F)[nH]2)c(C)c1 (stereo not drawn) | . | 1 | 1 | 5 | -26 | -10 | . | . | .
CC(=O)Nc1ccc(S(=O)(=O)NCCC(=O)OC(C)C(=O)NC2(C#N)CCCCC2)cc1 (stereo not drawn) | 7 | -1 | -5 | -1 | 9 | -11 | . | . | .
COc1ccccc1N1CCN(c2nc3ccccc3nc2C(C#N)C(=O)OC(C)C)CC1 (stereo not drawn) | 17 | -7 | 22 | -9 | 12 | 20 | . | . | .
O=C(Nc1ccc(Cl)c(Cl)c1)Nc1ccon1 | 56* | -12 | -42 | 11 | -51 | 54* | 66* | 56* | 40*
Cc1nnc(SCC(=O)N2CCC(c3noc4ccc(F)cc34)CC2)s1 | 78* | -14 | 2 | 3 | 2 | 64* | 69* | 20 | 90*
OCCN1CCN(c2ncnc3ccc(Br)cc23)CC1 | 51* | -9 | -9 | 7 | 27 | 53* | 60* | 45* | 67*
CN(CC(=O)Nc1cccc(S(=O)(=O)N2CCCC2)c1)Cc1ccccc1 | -5 | 1 | 10 | 1 | 12 | 5 | . | . | .
COc1ccc2cc(C)c3nnc(SCC(=O)Nc4cc(OC)c(OC)cc4C(=O)O)n3c2c1 | -6 | 1 | 3 | 5 | 11 | 16 | . | . | .
O=C(Nc1ccccc1N1CCOCC1)c1cc(-c2ccco2)nc2ccccc12 | 70* | -13 | 60* | 2 | -7 | 75* | 53* | 68* | 87*
O=C(Nc1ccc(OC(F)F)cc1)c1cc(S(=O)(=O)N2CCOCC2)ccc1N1CCCC1 | . | 19 | 18 | -2 | 11 | -16 | . | . | .
O=C(O)c1ccc2c(c1)C(=O)N([C@H](Cc1cccc3ccccc13)C(=O)O)C2=O | . | 11 | -4 | -1 | -9 | 2 | . | . | .
COc1cc2c3c(c1)c(C1=NC(=S)NC1=O)c(O)n3C(C)(C)C=C2C | 27 | -10 | 23 | -4 | 15 | 4 | . | . | .
COc1ccc(-c2cc(=O)oc3cc(O)ccc23)cc1 | 63* | -4 | 5 | -16 | -4 | 82* | 46* | 40* | 86*
CCCCCCc1cc2cc(S(=O)(=O)c3ccc(F)cc3)c(=O)oc2cc1O | 57* | -36 | 43 | -2 | 5 | 51* | 51* | 85* | 78*
COc1ccc(C(C(=O)NCC2CCCO2)N(Cc2cccs2)C(=O)c2snc(C(N)=O)c2N)cc1 (stereo not drawn) | 52* | -28 | 51* | -3 | 2 | 54* | 49* | 88* | 50* | Peg3 prom inh-2=50*
Cc1onc(-c2ccccc2Cl)c1C(N)=O | 1 | -16 | -3 | -3 | 23 | 17 | . | . | .
O=[N+]([O-])c1ccc2ncnc(N3CCN(Cc4ccc5c(c4)OCO5)CC3)c2c1 | 74* | 10 | 12 | 0 | 11 | 68* | 65* | 24 | 85*
CCOC(=O)C1=C(COC(=O)/C=C/c2ccc(SC)cc2)NC(=O)NC1C (stereo not drawn) | 22 | -27 | -3 | -5 | 4 | 29 | . | . | .
CN1CCN(CCC(=O)N/N=C/c2ccccc2F)CC1 | -30 | 11 | -5 | -6 | 7 | -7 | . | . | .
NS(=O)(=O)c1ccc(CNC(=O)CNC(=O)c2ccc(F)cc2)cc1 | 22 | -4 | 8 | -11 | 24 | 17 | . | . | .
O=C(NNc1ccccc1Br)C(O)(c1cccc(C(F)(F)F)c1)c1cccc(C(F)(F)F)c1 | 94* | -47 | 54* | -13 | 24 | 57* | 78* | 87* | 83*
C[C@H]1CCC[C@]2(C)C[C@H]3OC(=O)C(CN4CCCCCC4)[C@H]3C=C12 (stereo partly drawn) | 73* | -22 | 6 | 21 | -5 | 74* | 48* | 14 | 40
COCOc1cccc(CN2CCC2(C)C(=O)Nc2cc(OC)ccc2OC)c1 (stereo not drawn) | . | -8 | 12 | 1 | 3 | 38 | . | . | .
CCOC1=C2CN(S(=O)(=O)c3ccc(C)cc3)C(c3ccccc3)CC2N(S(=O)(=O)c2ccc(C)cc2)C(c2ccc(Br)cc2)C1 (stereo not drawn) | . | . | . | -4 | 2 | . | . | . | .
SMILES | Mdm2 MdmX PPI | KKLEB cytotox | Peg3 prom inh-1 | ABHD5-PLIN5 inh | HIF-2a inh | CF NFkB block | Mdm2-MdmX conf | FLuc counter | CF NFkB inh conf | others
O=C(Nc1cccc(Cl)c1)Nc1csc([N+](=O)[O-])c1 | 90* | -48 | -67 | -6 | -173 | 54* | 87* | 39* | 63*
Cn1nc(C2CC2)cc1NC(=O)C1(C)CCN1C(=O)c1ccccc1CCc1ccccc1 (stereo not drawn) | . | 1 | 5 | 2 | 0 | 15 | . | . | .
COc1ccc(-c2nc(NC(=O)c3ccc(OCC(=O)Nc4ccc(F)cc4)c(OC)c3)sc2C)cc1 | 61* | -45 | 18 | -14 | 8 | 54* | 46* | 58* | 72*
CC(=O)c1ccc(NC(=O)Nc2ccc3c(c2)N(C)C(=O)CS3)cc1 | 69* | -34 | -14 | 7 | -50 | 72* | 35 | . | 53*
O=C(NCc1cccnc1)c1ccc2sc([C@@H]3O[C@H](CO)[C@H](O)[C@H](O)[C@H]3O)nc2c1 | . | 3 | 2 | 3 | 5 | -18 | . | . | .
COc1ccc(/C=C/C(=O)c2ccc([N+](=O)[O-])o2)cc1 | 100* | -19 | 101* | 18 | -19 | 51* | 68* | 42* | -203
O=C(Nc1cccc(-c2cnc3ccccc3n2)c1)c1cccc(NC(=O)c2ccco2)c1 | 68* | -10 | 46 | 15 | -69 | 67* | 65* | 88* | 108*
Cc1ccc(CNC(=S)Nc2ccc(NS(=O)(=O)c3ccc(C)cc3)cc2)cc1 | 43 | -1 | 21 | -11 | 6 | -35 | . | . | .
CCCCNc1c(-c2cccc(-c3ccc(OC)cc3)c2)nc2ccc(C)cn12 | 99* | -23 | 69* | -12 | -163 | 68* | 56* | 66* | 91*
COc1ccc(-n2ncc3c(N4CCN(Cc5ccccc5)CC4)ncnc32)cc1 | 85* | 6 | 103* | 2 | -215 | 66* | 64* | 77* | 74*
CCOC(=O)C(C)(C)Sc1ncnc2nc[nH]c12 | -4 | -10 | 9 | -3 | -7 | 5 | . | . | .
O=S(=O)(c1ccc(Br)cc1)c1cnc2ccccc2n1 | 50* | -20 | 33 | 11 | 27 | 57* | 14 | . | 49*
